# Laboratory results as given in publication PMC7862700, “An all-to-all approach to the identification of sequence-specific readers for epigenetic DNA modifications on cytosine”.
# Tests used:
# Assay in all cases: DAPPL (digital affinity profiling via proximity ligation, sequencing); 10 mM Tris-HCl pH 7.5, 50 mM NaCl, 1 mM DTT, 4% glycerol, room temperature, 30 min; GST-TFs on glutathione beads, 16-mer random dsDNA library, 0.1% formaldehyde crosslink after washing; high values mean tight binding
# Details in all cases: protein: recombinant; tags: N-terminal GST; dsDNA, one strand shown
# FLI1 = target: T1, FLI1 (Homo sapiens, UniProt Q01543 1-452)
# T1 sequence: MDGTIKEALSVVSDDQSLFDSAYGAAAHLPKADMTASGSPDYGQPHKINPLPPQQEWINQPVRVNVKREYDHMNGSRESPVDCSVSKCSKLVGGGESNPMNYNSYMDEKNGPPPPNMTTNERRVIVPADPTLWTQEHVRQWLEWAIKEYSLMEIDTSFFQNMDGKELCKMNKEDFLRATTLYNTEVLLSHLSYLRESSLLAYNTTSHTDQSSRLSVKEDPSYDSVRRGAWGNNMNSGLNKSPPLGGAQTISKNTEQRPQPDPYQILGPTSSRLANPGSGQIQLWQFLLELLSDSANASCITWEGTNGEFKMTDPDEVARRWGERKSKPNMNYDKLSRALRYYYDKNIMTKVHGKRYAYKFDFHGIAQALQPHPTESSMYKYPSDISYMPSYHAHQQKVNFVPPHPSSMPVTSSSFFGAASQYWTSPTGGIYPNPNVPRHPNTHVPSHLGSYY
# Method in brief: (§1)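 Human transcription factors were made in yeast as GST fusions, captured on glutathione beads and barcoded with DNA. With a tag-only sample included, the pool was incubated with 200 nmole of a random double-stranded 16-mer DNA library in Tris/NaCl/DTT/glycerol buffer at room temperature for 30 min, then crosslinked with 0.1% formaldehyde after washing, ligated by proximity, amplified and sequenced. For binding signal, each hexamer's read frequency for a factor is divided by its frequency for the tag-only sample.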
# ELK1 = target: T2, ELK1 (Homo sapiens, UniProt P19419 1-428)
# T2 sequence: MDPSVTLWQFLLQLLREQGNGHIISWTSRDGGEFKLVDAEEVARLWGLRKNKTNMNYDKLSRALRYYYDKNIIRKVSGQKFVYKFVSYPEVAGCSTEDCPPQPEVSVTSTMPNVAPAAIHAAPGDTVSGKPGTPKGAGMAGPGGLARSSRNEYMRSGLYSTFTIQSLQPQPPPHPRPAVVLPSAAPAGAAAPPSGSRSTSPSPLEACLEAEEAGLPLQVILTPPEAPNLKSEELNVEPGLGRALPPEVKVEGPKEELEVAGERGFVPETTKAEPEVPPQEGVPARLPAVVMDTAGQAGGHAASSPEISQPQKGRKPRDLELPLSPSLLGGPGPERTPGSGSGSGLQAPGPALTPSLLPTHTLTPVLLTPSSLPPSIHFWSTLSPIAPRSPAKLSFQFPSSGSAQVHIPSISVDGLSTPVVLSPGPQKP
# Method in brief: as §1
# GABPA = target: T3, GABPA (Homo sapiens, UniProt Q06546 1-454)
# T3 sequence: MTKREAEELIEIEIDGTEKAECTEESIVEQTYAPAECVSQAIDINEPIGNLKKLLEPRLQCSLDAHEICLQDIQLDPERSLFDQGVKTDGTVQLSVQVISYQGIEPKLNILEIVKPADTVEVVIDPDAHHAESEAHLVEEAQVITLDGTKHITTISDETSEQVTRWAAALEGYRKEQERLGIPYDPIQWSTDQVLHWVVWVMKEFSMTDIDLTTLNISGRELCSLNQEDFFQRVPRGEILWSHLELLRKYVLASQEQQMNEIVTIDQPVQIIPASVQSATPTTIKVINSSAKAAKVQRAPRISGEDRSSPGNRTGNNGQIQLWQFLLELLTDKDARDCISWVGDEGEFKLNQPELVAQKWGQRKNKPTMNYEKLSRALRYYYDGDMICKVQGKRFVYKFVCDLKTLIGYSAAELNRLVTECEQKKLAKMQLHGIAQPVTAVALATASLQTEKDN
# Method in brief: as §1
# ERG = target: T4, ERG (Homo sapiens, UniProt P11308 1-479)
# T4 sequence: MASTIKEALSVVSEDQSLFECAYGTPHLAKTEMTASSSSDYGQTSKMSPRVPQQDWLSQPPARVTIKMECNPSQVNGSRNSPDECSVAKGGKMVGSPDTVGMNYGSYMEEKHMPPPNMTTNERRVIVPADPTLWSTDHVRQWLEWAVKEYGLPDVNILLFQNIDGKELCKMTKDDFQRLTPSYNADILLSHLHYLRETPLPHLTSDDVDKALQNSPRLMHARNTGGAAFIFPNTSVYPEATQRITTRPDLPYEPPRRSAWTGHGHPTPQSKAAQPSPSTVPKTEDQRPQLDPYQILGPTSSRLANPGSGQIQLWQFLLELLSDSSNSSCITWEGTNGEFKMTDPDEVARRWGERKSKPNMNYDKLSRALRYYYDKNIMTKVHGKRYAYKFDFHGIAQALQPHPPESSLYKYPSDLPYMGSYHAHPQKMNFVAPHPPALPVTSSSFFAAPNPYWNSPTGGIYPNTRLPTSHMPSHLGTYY
# Method in brief: as §1
# ELF1 = ELF1 (Homo sapiens, UniProt P32519 1-619)
# Method in brief: as §1
# EHF = target: T5, EHF (Homo sapiens, UniProt Q9NZC4 1-300)
# T5 sequence: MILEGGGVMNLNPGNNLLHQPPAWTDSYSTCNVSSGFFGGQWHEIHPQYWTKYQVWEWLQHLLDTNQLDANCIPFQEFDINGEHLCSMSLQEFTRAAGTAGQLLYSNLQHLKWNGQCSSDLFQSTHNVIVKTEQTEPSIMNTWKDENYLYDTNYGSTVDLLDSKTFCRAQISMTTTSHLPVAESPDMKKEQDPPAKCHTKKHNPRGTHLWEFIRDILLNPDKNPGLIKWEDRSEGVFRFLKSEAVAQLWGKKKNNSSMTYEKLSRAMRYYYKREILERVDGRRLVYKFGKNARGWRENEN
# Method in brief: as §1
# SPI1 [1] = target: SPI1 (Homo sapiens, UniProt P17947 1-270)
# Method in brief: as §1
# SPIB = SPIB (Homo sapiens, UniProt Q01892 1-262)
# Method in brief: as §1
# ELK3 = target: T6, ELK3 (Homo sapiens, UniProt P41970 1-407)
# T6 sequence: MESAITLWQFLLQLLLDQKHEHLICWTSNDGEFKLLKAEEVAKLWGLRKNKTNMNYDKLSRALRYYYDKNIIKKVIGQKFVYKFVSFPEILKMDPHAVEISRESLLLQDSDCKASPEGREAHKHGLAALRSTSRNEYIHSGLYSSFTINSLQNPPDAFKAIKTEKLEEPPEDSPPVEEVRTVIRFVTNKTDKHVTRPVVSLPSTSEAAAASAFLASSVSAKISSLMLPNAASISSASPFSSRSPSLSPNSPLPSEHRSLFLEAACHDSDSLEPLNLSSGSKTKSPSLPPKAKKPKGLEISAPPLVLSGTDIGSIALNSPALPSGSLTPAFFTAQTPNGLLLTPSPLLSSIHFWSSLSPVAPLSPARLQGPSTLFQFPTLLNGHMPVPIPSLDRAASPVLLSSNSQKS
# Method in brief: as §1
# SPI1 [2] = target: SPI1 (Homo sapiens, UniProt P17947 1-270); remark: listed apart in the source
# Method in brief: as §1
# Sequence of ELF1 (P32519 whole entry): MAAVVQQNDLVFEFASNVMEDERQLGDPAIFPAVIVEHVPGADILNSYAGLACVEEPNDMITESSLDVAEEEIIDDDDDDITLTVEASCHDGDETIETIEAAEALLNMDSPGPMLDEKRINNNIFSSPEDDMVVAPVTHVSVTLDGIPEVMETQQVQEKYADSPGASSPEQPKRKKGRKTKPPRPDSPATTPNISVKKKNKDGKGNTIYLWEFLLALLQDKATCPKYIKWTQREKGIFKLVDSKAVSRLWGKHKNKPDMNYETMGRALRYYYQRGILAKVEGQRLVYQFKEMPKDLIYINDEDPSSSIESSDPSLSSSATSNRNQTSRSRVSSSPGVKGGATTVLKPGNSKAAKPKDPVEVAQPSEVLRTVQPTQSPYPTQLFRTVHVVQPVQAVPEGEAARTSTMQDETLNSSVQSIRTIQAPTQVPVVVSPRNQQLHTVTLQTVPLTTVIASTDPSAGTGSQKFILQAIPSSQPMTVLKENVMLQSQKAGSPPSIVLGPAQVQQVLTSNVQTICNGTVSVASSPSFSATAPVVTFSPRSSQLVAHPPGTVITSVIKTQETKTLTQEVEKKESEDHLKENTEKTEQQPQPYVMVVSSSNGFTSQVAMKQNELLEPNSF
# Sequence of SPIB (Q01892 whole entry): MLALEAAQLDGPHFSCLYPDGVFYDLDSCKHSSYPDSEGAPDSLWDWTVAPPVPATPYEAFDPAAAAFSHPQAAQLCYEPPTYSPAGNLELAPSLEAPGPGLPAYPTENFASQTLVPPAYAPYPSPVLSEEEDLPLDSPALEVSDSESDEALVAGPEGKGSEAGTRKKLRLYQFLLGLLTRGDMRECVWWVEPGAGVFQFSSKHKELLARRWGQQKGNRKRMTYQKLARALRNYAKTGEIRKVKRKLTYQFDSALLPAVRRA
Sequence,binding signal (FLI1),binding signal (ELK1),binding signal (GABPA),binding signal (ERG),binding signal (ELF1),binding signal (EHF),binding signal (SPI1 [1]),binding signal (SPIB),binding signal (ELK3),binding signal (SPI1 [2])
TTAGCT,"1.13 fold enrichment (6-mer frequency, TF over GST control)","1.21 fold enrichment (6-mer frequency, TF over GST control)","1.23 fold enrichment (6-mer frequency, TF over GST control)","1.15 fold enrichment (6-mer frequency, TF over GST control)","1.27 fold enrichment (6-mer frequency, TF over GST control)","1.2 fold enrichment (6-mer frequency, TF over GST control)","1.2 fold enrichment (6-mer frequency, TF over GST control)","1.19 fold enrichment (6-mer frequency, TF over GST control)","1.18 fold enrichment (6-mer frequency, TF over GST control)",
ATTACC,"1.22 fold enrichment (6-mer frequency, TF over GST control)","1.13 fold enrichment (6-mer frequency, TF over GST control)","1.16 fold enrichment (6-mer frequency, TF over GST control)","1.26 fold enrichment (6-mer frequency, TF over GST control)","1.23 fold enrichment (6-mer frequency, TF over GST control)","1.4 fold enrichment (6-mer frequency, TF over GST control)","1.16 fold enrichment (6-mer frequency, TF over GST control)","1.36 fold enrichment (6-mer frequency, TF over GST control)","1.26 fold enrichment (6-mer frequency, TF over GST control)",
TGCTTT,"1.13 fold enrichment (6-mer frequency, TF over GST control)","1.12 fold enrichment (6-mer frequency, TF over GST control)","1.12 fold enrichment (6-mer frequency, TF over GST control)","1.02 fold enrichment (6-mer frequency, TF over GST control)","1.1 fold enrichment (6-mer frequency, TF over GST control)","1.04 fold enrichment (6-mer frequency, TF over GST control)","1.14 fold enrichment (6-mer frequency, TF over GST control)","1.08 fold enrichment (6-mer frequency, TF over GST control)","1.1 fold enrichment (6-mer frequency, TF over GST control)",
TACTTC,"3.38 fold enrichment (6-mer frequency, TF over GST control)","3.79 fold enrichment (6-mer frequency, TF over GST control)","3.25 fold enrichment (6-mer frequency, TF over GST control)","3.88 fold enrichment (6-mer frequency, TF over GST control)","3.54 fold enrichment (6-mer frequency, TF over GST control)","3.7 fold enrichment (6-mer frequency, TF over GST control)",,"3.33 fold enrichment (6-mer frequency, TF over GST control)","4.29 fold enrichment (6-mer frequency, TF over GST control)","4.12 fold enrichment (6-mer frequency, TF over GST control)"
CATCCT,"1.68 fold enrichment (6-mer frequency, TF over GST control)","1.65 fold enrichment (6-mer frequency, TF over GST control)","1.51 fold enrichment (6-mer frequency, TF over GST control)","1.75 fold enrichment (6-mer frequency, TF over GST control)","1.64 fold enrichment (6-mer frequency, TF over GST control)","1.62 fold enrichment (6-mer frequency, TF over GST control)","1.59 fold enrichment (6-mer frequency, TF over GST control)","1.7 fold enrichment (6-mer frequency, TF over GST control)","1.68 fold enrichment (6-mer frequency, TF over GST control)",
ACCCTA,"1.19 fold enrichment (6-mer frequency, TF over GST control)","1.36 fold enrichment (6-mer frequency, TF over GST control)","1.25 fold enrichment (6-mer frequency, TF over GST control)","1.18 fold enrichment (6-mer frequency, TF over GST control)","1.32 fold enrichment (6-mer frequency, TF over GST control)","1.09 fold enrichment (6-mer frequency, TF over GST control)","1.19 fold enrichment (6-mer frequency, TF over GST control)","1.16 fold enrichment (6-mer frequency, TF over GST control)","1.29 fold enrichment (6-mer frequency, TF over GST control)",
TTCCGG,"5.8 fold enrichment (6-mer frequency, TF over GST control)","5.94 fold enrichment (6-mer frequency, TF over GST control)","5.16 fold enrichment (6-mer frequency, TF over GST control)","7.1 fold enrichment (6-mer frequency, TF over GST control)","5.41 fold enrichment (6-mer frequency, TF over GST control)","5.96 fold enrichment (6-mer frequency, TF over GST control)",,"5.9 fold enrichment (6-mer frequency, TF over GST control)","6.93 fold enrichment (6-mer frequency, TF over GST control)","5.73 fold enrichment (6-mer frequency, TF over GST control)"
CCTCCA,"1.37 fold enrichment (6-mer frequency, TF over GST control)","1.5 fold enrichment (6-mer frequency, TF over GST control)","1.23 fold enrichment (6-mer frequency, TF over GST control)","1.38 fold enrichment (6-mer frequency, TF over GST control)","1.37 fold enrichment (6-mer frequency, TF over GST control)","1.33 fold enrichment (6-mer frequency, TF over GST control)","1.28 fold enrichment (6-mer frequency, TF over GST control)","1.3 fold enrichment (6-mer frequency, TF over GST control)","1.37 fold enrichment (6-mer frequency, TF over GST control)",
